Where “and” joins values, the source holds several entries; their conditions need not be identical. Identical values can stand only once. Results filed as inconclusive are left out. Where a call stands in place of a potency, no number is given. Where a structure was tested more than once in an assay, its records may differ in their call. Calls of active or inactive are those of the source. Calls follow the shape of the dose curve; as a rule, active = well fitted curve in the direction sought with a large enough effect; inconclusive = small, poorly fitted or top-dose-only effect, or another doubt; inactive = no such curve, though single readings can be large; an effect the other way counts as inactive or inconclusive.
Potency is read from the fitted curve at half-maximal effect.

Papain (Carica papaya), sequence (P00784 whole entry, looked up): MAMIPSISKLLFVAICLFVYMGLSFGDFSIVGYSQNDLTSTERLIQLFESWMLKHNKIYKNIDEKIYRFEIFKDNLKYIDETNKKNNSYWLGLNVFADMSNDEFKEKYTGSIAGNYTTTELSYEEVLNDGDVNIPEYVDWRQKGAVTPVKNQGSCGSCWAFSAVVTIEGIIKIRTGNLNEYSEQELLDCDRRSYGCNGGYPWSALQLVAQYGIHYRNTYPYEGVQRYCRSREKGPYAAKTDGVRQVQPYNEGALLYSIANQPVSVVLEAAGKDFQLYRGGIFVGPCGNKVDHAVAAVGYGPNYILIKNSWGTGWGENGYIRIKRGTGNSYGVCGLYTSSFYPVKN

One test concerns the target Papain (Carica papaya) (UniProt P00784). Kind of test: Primary qHTS assay for inhibitors of the protease papain (AID 1645873).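 Also: papain turnover of Z-FR-AMC read as the AMC fluorescence gain over 10 min.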 Conditions: papain Z-FR-AMC cleavage, AMC fluorescence; series mostly up to 49.8 µM.
On to `CCn1cc(C(=O)O)c(=O)c2cc(F)c(N3CCNC(C)C3)c(F)c21` (stereo not drawn), for which the Potency was 15.8 µM (active).

Regarding `C1COC(NC(C2CC2)C2CC2)=N1`, the Potency entry was “inactive”.

As for `CCCc1nn(C)c2c(=O)[nH]c(-c3cc(S(=O)(=O)N4CCN(C)CC4)ccc3OCC)nc12`, the Potency entry was “inactive”.

Consider `CC(=O)Oc1ccccc1C(=O)O`, for which the Potency entry was “inactive”.

Take `O=NN(CCCl)C(=O)NCCCl`: the Potency entry was “inactive”.

With `NC(=O)c1cnccn1`, the Potency result is “inactive”.

As for `CCCCNc1cc(C(=O)O)cc(S(N)(=O)=O)c1Oc1ccccc1`, the Potency is 20 µM (active).

Regarding `OC(CCN1CCCCC1)(c1ccccc1)C1CC2C=CC1C2` (stereo not drawn), the Potency result is “inactive”.

For the compound `Cn1cnc([N+](=O)[O-])c1Sc1ncnc2nc[nH]c12`, the Potency result was “inactive”.

Regarding `O=C1CCC(N2C(=O)c3ccccc3C2=O)C(=O)N1` (stereo not drawn), the Potency result is “inactive”.

Turning to `Cc1cccc(-c2[nH]c(C(C)(C)C)nc2-c2ccc3nccnc3c2)n1`, the Potency result was “inactive”.

`CCCC(CCC)C(=O)O`: the Potency entry was “inactive”.

As to `Nc1nc2c(ncn2COCCO)c(=O)[nH]1`, the Potency entry was “inactive”.

Regarding `Clc1cccc(Cl)c1NC1=NCCN1`, the Potency entry was “inactive”.

In the case of `CCc1cncnc1N1CCN(Cc2nc3ccc(C(F)(F)F)cc3[nH]2)CC1`, the Potency entry is “inactive”.

Regarding `O=C(O)CCc1ccc(NCc2cccc(Oc3ccccc3)c2)cc1`, the Potency result was “inactive”.

As for `O=C1CCc2cc(OCCCCc3nnnn3C3CCCCC3)ccc2N1`, the Potency result is “inactive”.

For the compound `Cc1oncc1C(=O)Nc1ccc(C(F)(F)F)cc1`, the Potency entry was “inactive”.

For the compound `NNCCc1ccccc1`, the Potency entry is “inactive”.

For the compound `Oc1ccc(C2CNCCc3c2cc(O)c(O)c3Cl)cc1` (stereo not drawn), the Potency result was “inactive”.

On to `Cc1cn[nH]c1`, for which the Potency result is “inactive”.

As for `CC(C)C[C@H](NC(=O)[C@@H](O)[C@H](N)Cc1ccccc1)C(=O)O`, the Potency result is “inactive”.

As to `Cc1ccccc1C(OCCN(C)C)c1ccccc1` (stereo not drawn), the Potency result was “inactive”.

With `Cc1[nH]c(=O)c(C#N)cc1-c1ccncc1`, the Potency result was “inactive”.

As to `O=c1[nH]cnc2[nH]ncc12`, the Potency result is “inactive”.

On to `CCC(C)N(C)C(=O)c1cc2ccccc2c(-c2ccccc2Cl)n1` (stereo not drawn), for which the Potency result was “inactive”.

With `CC(C)(C)NCC(O)c1ccc(O)c(CO)c1` (stereo not drawn), the Potency entry was “inactive”.

As to `NCCCC(N)(C(=O)O)C(F)F` (stereo not drawn), the Potency result was “inactive”.

Consider `CC(C)NCC(O)COc1ccc(COCCOC(C)C)cc1` (stereo not drawn), for which the Potency entry was “inactive”.

For the compound `NS(=O)(=O)c1cc2c(cc1Cl)NC=NS2(=O)=O`, the Potency entry is “inactive”.

Test system in a further test: not listed separately
Kind of test: Primary qHTS for inhibitors of nuclear receptor binding SET domain protein 2 (NSD2) in an isogenic RCH-ACV NSD2 p.E1099K mutant (9B) (AID 1645876). Also: nearly all actives have a fitted effect of over 70% in size. The following applies: RCH-ACV NSD2 E1099K (9B) viability, CellTiter-Glo, 72 h; series mostly up to 44.9 µM.
As to `CCn1cc(C(=O)O)c(=O)c2cc(F)c(N3CCNC(C)C3)c(F)c21` (stereo not drawn), the Potency result is “inactive”.

`C1COC(NC(C2CC2)C2CC2)=N1`: the Potency result was “inactive”.

Turning to `CCCc1nn(C)c2c(=O)[nH]c(-c3cc(S(=O)(=O)N4CCN(C)CC4)ccc3OCC)nc12`, the Potency result is “inactive”.

On to `CC(=O)Oc1ccccc1C(=O)O`, for which the Potency result was “inactive”.

For `O=NN(CCCl)C(=O)NCCCl`, the Potency entry was “inactive”.

As for `NC(=O)c1cnccn1`, the Potency entry was “inactive”.

Take `CCCCNc1cc(C(=O)O)cc(S(N)(=O)=O)c1Oc1ccccc1`: the Potency result was “inactive”.

`OC(CCN1CCCCC1)(c1ccccc1)C1CC2C=CC1C2` (stereo not drawn): the Potency result was “inactive”.

As for `Cn1cnc([N+](=O)[O-])c1Sc1ncnc2nc[nH]c12`, the Potency is 959 nM (active) and 1.19 µM (active) and 4.17 µM (active).

With `O=C1CCC(N2C(=O)c3ccccc3C2=O)C(=O)N1` (stereo not drawn), the Potency result is “inactive”.

As to `Cc1cccc(-c2[nH]c(C(C)(C)C)nc2-c2ccc3nccnc3c2)n1`, the Potency was 13.2 µM (active) and 5.8 µM (active).

Consider `CCCC(CCC)C(=O)O`, for which the Potency entry is “inactive”.

For the compound `Nc1nc2ccc(OC(F)(F)F)cc2s1`, the Potency was 23.5 µM (active).

Consider `Nc1nc2c(ncn2COCCO)c(=O)[nH]1`, for which the Potency entry was “inactive”.

As to `Clc1cccc(Cl)c1NC1=NCCN1`, the Potency entry was “inactive”.

`O=C(O)CCc1ccc(NCc2cccc(Oc3ccccc3)c2)cc1`: the Potency entry was “inactive”.

As to `O=C1CCc2cc(OCCCCc3nnnn3C3CCCCC3)ccc2N1`, the Potency result is “inactive”.

As for `Cc1oncc1C(=O)Nc1ccc(C(F)(F)F)cc1`, the Potency is 10.6 µM (active) and 16.6 µM (active).

For `NNCCc1ccccc1`, the Potency result was “inactive”.

`Oc1ccc(C2CNCCc3c2cc(O)c(O)c3Cl)cc1` (stereo not drawn): the Potency result is “inactive”.

Turning to `Cc1cn[nH]c1`, the Potency entry was “inactive”.

Take `CC(C)C[C@H](NC(=O)[C@@H](O)[C@H](N)Cc1ccccc1)C(=O)O`: the Potency entry was “inactive”.

Turning to `Cc1ccccc1C(OCCN(C)C)c1ccccc1` (stereo not drawn), the Potency result is “inactive”.

In the case of `Cc1[nH]c(=O)c(C#N)cc1-c1ccc2nccn2c1`, the Potency entry was “inactive”.

For `Cc1[nH]c(=O)c(C#N)cc1-c1ccncc1`, the Potency result is “inactive”.

With `O=c1[nH]cnc2[nH]ncc12`, the Potency result was “inactive”.

Consider `Nc1ccc(S(=O)(=O)Nc2ccnn2-c2ccccc2)cc1`, for which the Potency result is “inactive”.

For the compound `NC[C@H](O)c1ccc(O)c(O)c1`, the Potency entry was “inactive”.

As for `CC(C)(C)NCC(O)c1ccc(O)c(CO)c1` (stereo not drawn), the Potency entry was “inactive”.

`NCCCC(N)(C(=O)O)C(F)F` (stereo not drawn): the Potency entry was “inactive”.

As to `CC(C)NCC(O)COc1ccc(COCCOC(C)C)cc1` (stereo not drawn), the Potency entry is “inactive”.

With `NS(=O)(=O)c1cc2c(cc1Cl)NC=NS2(=O)=O`, the Potency result was “inactive”.

Test system in the next test: not listed separately
Kind of test: Primary qHTS for inhibitors of nuclear receptor binding SET domain protein 2 (NSD2) in an RCH-ACV wild type WT cells (2C) (AID 1645877). Also: nearly all actives have a fitted effect of over 70% in size. The following applies: RCH-ACV (leukaemia line) NSD2 WT (2C) viability, CellTiter-Glo, 72 h; series mostly up to 44.9 µM. In general terms: qHTS replaces the single test concentration by a dilution series.
Consider `CCn1cc(C(=O)O)c(=O)c2cc(F)c(N3CCNC(C)C3)c(F)c21` (stereo not drawn), for which the Potency entry is “inactive”.

For the compound `C1COC(NC(C2CC2)C2CC2)=N1`, the Potency result was “inactive”.

Consider `CCCc1nn(C)c2c(=O)[nH]c(-c3cc(S(=O)(=O)N4CCN(C)CC4)ccc3OCC)nc12`, for which the Potency is 10.6 µM (active) and inactive.

With `O=NN(CCCl)C(=O)NCCCl`, the Potency entry was “inactive”.

For the compound `CCCCNc1cc(C(=O)O)cc(S(N)(=O)=O)c1Oc1ccccc1`, the Potency result was “inactive”.

For the compound `Cn1cnc([N+](=O)[O-])c1Sc1ncnc2nc[nH]c12`, the Potency was 1.35 µM (active) and 944 nM (active) and 3.72 µM (active).

As to `Cc1cccc(-c2[nH]c(C(C)(C)C)nc2-c2ccc3nccnc3c2)n1`, the Potency is 11.8 µM (active) and 6.51 µM (active).

For the compound `CCCC(CCC)C(=O)O`, the Potency entry was “inactive”.

Regarding `Nc1nc2ccc(OC(F)(F)F)cc2s1`, the Potency was 20.9 µM (active).

As to `O=c1n(CCCN2CCN(c3cccc(Cl)c3)CC2)nc2ccccn12`, the Potency entry was “inactive”.

For `Nc1nc2c(ncn2COCCO)c(=O)[nH]1`, the Potency entry was “inactive”.

As for `Clc1cccc(Cl)c1NC1=NCCN1`, the Potency entry is “inactive”.

As to `O=C1CCc2cc(OCCCCc3nnnn3C3CCCCC3)ccc2N1`, the Potency was 21.1 µM (active).

With `Oc1ccc(C2CNCCc3c2cc(O)c(O)c3Cl)cc1` (stereo not drawn), the Potency result is “inactive”.

On to `Cc1[nH]c(=O)c(C#N)cc1-c1ccc2nccn2c1`, for which the Potency result was “inactive”.

Consider `Cc1[nH]c(=O)c(C#N)cc1-c1ccncc1`, for which the Potency result was “inactive”.

Take `O=c1[nH]cnc2[nH]ncc12`: the Potency entry is “inactive”.

For the compound `Nc1ccc(S(=O)(=O)Nc2ccnn2-c2ccccc2)cc1`, the Potency result is “inactive”.

`CC(C)(C)NCC(O)c1ccc(O)c(CO)c1` (stereo not drawn): the Potency entry was “inactive”.

Take `NCCCC(N)(C(=O)O)C(F)F` (stereo not drawn): the Potency result is “inactive”.

Turning to `CC(C)NCC(O)COc1ccc(COCCOC(C)C)cc1` (stereo not drawn), the Potency result was “inactive”.

These data come from PubChem BioAssay (NCATS).
